Rows were chosen to be rich in hits. Some 21% of all compounds tested hit in one or more screens of this group.
TDP1 cell CPT = growth inhibition of DT40 Tdp1-/-;hTDP1 cells with camptothecin (screen for TDP1 inhibitors). chicken DT40 Tdp1-/-;hTDP1 cells + 20 nM CPT, ATP luminescence, 48 h. Potency, µM (top dose mostly 46.2 µM), without a hit: top-dose activity change, negative = growth inhibition, usual class: inhibitors. 12% of 420,000 active. AID 686979; also: potency is read from the fitted curve at half-maximal effect; nearly all actives have a fitted effect of over 55% in size
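Chicken DT40 Tdp1-/- cells stably complemented with human TDP1 were seeded at 400 cells/well in medium containing 20 nM camptothecin, exposed to pin-transferred compounds, and grown at 37 °C for at least 48 hr. Viability was read as ATP luminescence.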
RORg inh = blocks mouse ROR gamma transcriptional activity; 5.4% of 310,000 active; Potency, µM (titrated, usually from 53.6 µM), for inactives: at the top dose activity change, negative = inhibition, usual class: inhibitors; Drosophila S2 Gal4-RORgamma UAS-luciferase reporter, 20 h; P51450; also: potency is read from the fitted curve at half-maximal effect; nearly all actives have a fitted effect of over 60% in size
Target sequence (P51450 whole entry, looked up, the tested form may be a part): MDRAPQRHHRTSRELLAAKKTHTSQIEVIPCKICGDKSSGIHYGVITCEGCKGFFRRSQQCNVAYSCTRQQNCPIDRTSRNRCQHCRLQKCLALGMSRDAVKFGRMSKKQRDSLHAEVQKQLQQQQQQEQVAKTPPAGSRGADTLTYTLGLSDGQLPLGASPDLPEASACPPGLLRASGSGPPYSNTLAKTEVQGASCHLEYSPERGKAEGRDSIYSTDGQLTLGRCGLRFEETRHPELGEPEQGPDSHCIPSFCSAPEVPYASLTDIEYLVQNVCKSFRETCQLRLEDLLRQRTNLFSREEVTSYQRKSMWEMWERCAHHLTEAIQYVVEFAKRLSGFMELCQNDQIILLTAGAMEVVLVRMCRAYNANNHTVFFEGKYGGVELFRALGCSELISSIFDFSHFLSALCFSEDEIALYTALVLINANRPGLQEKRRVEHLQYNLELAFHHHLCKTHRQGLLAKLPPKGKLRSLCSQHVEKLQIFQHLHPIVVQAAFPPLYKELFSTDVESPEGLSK
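ROR gamma transcriptional activity was tracked as Gal4-UAS luciferase output in stably transfected Drosophila Schneider cells, with compound added 1 hr before 700 uM copper sulfate induction and a 20 hr ambient-temperature incubation.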
ELG1 DNA repair = inhibitors of ELG1-dependent DNA repair in HEK293T cells; Potency, µM (top dose mostly 46.1 µM), for the others: at the highest dose activity change, negative = inhibition, actives largely listed as inhibitors; 2.3% of 330,000 active; HEK293T ELG1-luciferase reporter, luminescence, 16 h; DNA damage induced by 5-fluorouridine; also: potency is read from the fitted curve at half-maximal effect; nearly all actives have a fitted effect of over 55% in size
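5-Fluorouridine DNA damage + compound/DMSO, 2,000 cells/well, 16 h, 37 °C/5% CO2. ONE-Glo, 30 min RT, luminescence. Readout = decrease in reporter signal.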
IL-1B inflam inh = inflammasome signaling inhibition, IL-1 beta readout; activity change, % at 57.5 µM; 4.7% of 360,000 active; THP-1 LPS/ATP IL-1B secretion, AlphaLISA, 16 h; active compounds read low; AID 743279; in the data active = activity change below about -50%; inconclusive = mostly about -30% to -49%
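Secreted IL-1B measured by AlphaLISA bead assay after 16 h compound exposure of THP-1 cells; compounds (final up to 57.5 uM) added 1 h before LPS (250 ng/mL) and ATP (1.25 mM) stimulation; lower signal means less secretion.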
Gal4-VP16 FLuc = Gal4-VP16 reporter inhibition counter-screen; Drosophila S2 Gal4-VP16 UAS-luciferase, luminescence, 20 h; Potency, µM (doses to about 53.6 µM), for the others: top-dose activity, negative = inhibition, actives largely listed as inhibitors; 3.5% of 310,000 active; AID 2546;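 also: Gal4-VP16 expression switched on by copper sulfate through the metallothionein promoter; potency is read from the fitted curve at half-maximal effect; nearly all actives have a fitted effect of over 50% in size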
DT40 TDP1 no CPT = qHTS for Inhibitors of human tyrosyl-DNA phosphodiesterase 1 (TDP1): qHTS in cells in absence of CPT | DT40 Tdp1-/- hTDP1 cells, no CPT, ATP luminescence, 48 h | Potency, µM (top dose mostly 46.2 µM), for the others: at the highest dose activity change, negative = growth inhibition, most hits filed as inhibitors | 15% of 420,000 active | AID 686978, 2013; also: potency is read from the fitted curve at half-maximal effect; nearly all actives have a fitted effect of over 55% in size
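Chicken DT40 Tdp1-/- cells stably complemented with human TDP1 were seeded at 400 cells/well with DMSO in place of 20 nM camptothecin. After compound pinning, cells grew at least 48 hr at 37 °C; viability read by CellTiter-Glo luminescence.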
Starred values were filed as active, the others as inactive; [ ] = dose if it differs, or a comment. Unless noted, calls follow the shape of the dose curve; as a rule, active = well fitted curve in the direction sought with a large enough effect; inconclusive = small, poorly fitted or top-dose-only effect, or another doubt; inactive = no such curve, though single readings can be large; an effect the other way counts as inactive or inconclusive. % is scaled to controls: 0 for no effect and ±100 for the full control effect.

Screening CC[C@]12c3[nH]c4ccc(Cl)cc4c3CCN1C(=O)[C@@H](CC(=O)NCCCN(C)C)C[C@@H]2C(=O)N1CCN(C(=O)c2ccco2)CC1 returned TDP1 cell CPT 10%, ELG1 DNA repair 24%, IL-1B inflam inh 24 and DT40 TDP1 no CPT -8%.
Screening CCOC(=O)N1CCN(S(=O)(=O)c2ccc(OCC(=O)OC)cc2)CC1 returned TDP1 cell CPT -26%, RORg inh -1%, ELG1 DNA repair 4%, IL-1B inflam inh -64*, Gal4-VP16 FLuc 0% and DT40 TDP1 no CPT -7%.
CCCN(Cc1cc2cc(OC)ccc2[nH]c1=O)C(=O)c1ccncc1 was read as TDP1 cell CPT inconclusive, RORg inh -38%, ELG1 DNA repair inconclusive, IL-1B inflam inh 48, Gal4-VP16 FLuc -23% and DT40 TDP1 no CPT 16µM*.
CC(=O)c1cccc(CN2CCCC(C(=O)Nc3ccc(-c4ccco4)cc3)C2)c1 (stereo unspecified) was read as TDP1 cell CPT 15µM*, RORg inh 2%, ELG1 DNA repair inconclusive, IL-1B inflam inh -18, Gal4-VP16 FLuc 1% and DT40 TDP1 no CPT inconclusive.
Screening CCCCC(C(=O)NC1CCCC1)N(C(=O)c1snc(C(N)=O)c1N)c1ccc(C)cc1 (stereo unspecified) returned TDP1 cell CPT 18µM*, RORg inh 0%, ELG1 DNA repair -17%, IL-1B inflam inh -17, Gal4-VP16 FLuc -2% and DT40 TDP1 no CPT inconclusive.
Screening O=C(CN(CCc1ccccc1)C(=O)c1csnn1)NCc1ccc(F)cc1 returned TDP1 cell CPT 2%, RORg inh 25%, ELG1 DNA repair -5%, IL-1B inflam inh -9, Gal4-VP16 FLuc 4% and DT40 TDP1 no CPT 4%.
O=C(c1ccccc1)[C@@H]1[C@@H]2C(=O)N(c3ccc(F)cc3)C(=O)[C@@H]2C2CCCN21 (stereo partly specified) was read as TDP1 cell CPT inconclusive, RORg inh inconclusive, ELG1 DNA repair inconclusive, IL-1B inflam inh -59*, Gal4-VP16 FLuc inconclusive and DT40 TDP1 no CPT inconclusive.
Screening C[C@@]12CCC[C@@](C)(C(=O)O)C1CC[C@@]13C[C@@H](NCc4ccccc4)[C@@](C)(CCC12)C3 (stereo partly specified) returned TDP1 cell CPT inconclusive, ELG1 DNA repair 20%, IL-1B inflam inh 0 and DT40 TDP1 no CPT 21µM*.
Screening c1ccc(CN2CCN(CCCNc3ccc4nnc(-c5ccccc5)n4n3)CC2)cc1 returned TDP1 cell CPT inconclusive, RORg inh 6%, ELG1 DNA repair 18µM*, IL-1B inflam inh -25, Gal4-VP16 FLuc -5% and DT40 TDP1 no CPT inconclusive.
For C[C@H]1COC(=O)[C@H](CC(=O)OC(C)(C)C)C/C=C\C[C@@H](CC(=O)N(CCO)Cc2ccccc2)C(=O)N1 the results were TDP1 cell CPT inconclusive, ELG1 DNA repair -3%, IL-1B inflam inh 18 and DT40 TDP1 no CPT inconclusive.
C=CCn1c(SCC(C)=O)nc2scc(-c3ccco3)c2c1=O was read as TDP1 cell CPT inconclusive, RORg inh inconclusive, ELG1 DNA repair 11%, IL-1B inflam inh -5, Gal4-VP16 FLuc inconclusive and DT40 TDP1 no CPT 13µM*.
`COc1ccc(Oc2nc3c(c(=O)n(Cc4ccccc4Cl)c(=O)n3C)n2C)cc1` gave TDP1 cell CPT inconclusive and DT40 TDP1 no CPT 6.5µM*.
Cc1cccc2c1N(CCOc1ccccc1Cl)C(=O)C2=O was read as TDP1 cell CPT 2.6µM*, RORg inh -6%, ELG1 DNA repair inconclusive, IL-1B inflam inh -8, Gal4-VP16 FLuc -4% and DT40 TDP1 no CPT 2.6µM*.
`COc1cc(/C=C/c2ccnc3ccccc23)ccc1N(C)C` gave TDP1 cell CPT 2µM* and DT40 TDP1 no CPT 2.2µM*.
`O=C(COc1ccc2ccccc2c1)Nc1nccs1` gave TDP1 cell CPT 4%, RORg inh 10µM*, ELG1 DNA repair inconclusive, IL-1B inflam inh -2, Gal4-VP16 FLuc 16µM* and DT40 TDP1 no CPT -14%.
For CC(C)c1ccc(NC(=O)C2CCN(c3ncnc4c3nc3n4CCCCC3)CC2)cc1 the results were TDP1 cell CPT inconclusive, RORg inh -39%, ELG1 DNA repair inconclusive, IL-1B inflam inh 60, Gal4-VP16 FLuc -27% and DT40 TDP1 no CPT inconclusive.
Screening Cc1cc(F)ccc1S(=O)(=O)Nc1ccc(C(=O)N2CCCCCC2)cc1 returned TDP1 cell CPT inconclusive, ELG1 DNA repair -1%, IL-1B inflam inh -8 and DT40 TDP1 no CPT inconclusive.
`CCOC(=O)c1c(NC(=O)OC)sc2c1CCC2` gave TDP1 cell CPT -9%, RORg inh -1%, ELG1 DNA repair 0%, IL-1B inflam inh 7, Gal4-VP16 FLuc 2% and DT40 TDP1 no CPT -1%.
For CCN1C(=O)[C@@H]2[C@@H]3CN(S(=O)(=O)c4ccc(C)cc4)[C@@H](c4ccccc4Cl)[C@@H]3C(=O)C[C@@H]2C1=O the results were TDP1 cell CPT inconclusive, IL-1B inflam inh 0 and DT40 TDP1 no CPT inconclusive.
Screening CCCCC[C@H](O)/C=C/[C@@H]1[C@@H](C/C=C\CCCC(=O)O)[C@H](O)C[C@H]1O returned RORg inh -17% and Gal4-VP16 FLuc -10%.
Screening C=C(C)c1cccc(C(C)(C)NC(=O)Nc2cc(C)ccn2)c1 returned TDP1 cell CPT inconclusive, RORg inh inconclusive, ELG1 DNA repair -14%, IL-1B inflam inh -27, Gal4-VP16 FLuc inconclusive and DT40 TDP1 no CPT inconclusive.
CN(C)CCNC(=O)C(=O)NCC(c1cccnc1)N1CCN(c2ccccc2)CC1 (stereo unspecified) was read as TDP1 cell CPT 7% and DT40 TDP1 no CPT -23%.
For Cc1ccc(NC(=S)NCc2ccccc2)c(C)c1 the results were TDP1 cell CPT 23µM*, RORg inh 5µM*, ELG1 DNA repair inconclusive, IL-1B inflam inh -14, Gal4-VP16 FLuc 7.1µM* and DT40 TDP1 no CPT inconclusive.
For O=C(O)c1cccc(COc2ccc(CO)cc2Cl)c1 the results were TDP1 cell CPT -15%, RORg inh 1.8µM*, ELG1 DNA repair inconclusive, IL-1B inflam inh 0, Gal4-VP16 FLuc 5µM* and DT40 TDP1 no CPT -28%.
For COc1cc(CN2CCOc3ccc(CN4CCC(O)(c5cccnc5)CC4)cc3C2)ccc1F the results were TDP1 cell CPT 7%[9.04 µM] and DT40 TDP1 no CPT inconclusive.
`O=C(Cc1c(F)cccc1Cl)Nc1cc(S(=O)(=O)N2CCCCC2)ccc1N1CCOCC1` gave TDP1 cell CPT inconclusive, RORg inh -1%, ELG1 DNA repair 18µM*, IL-1B inflam inh -16, Gal4-VP16 FLuc 1% and DT40 TDP1 no CPT 16µM*.
`COc1ccc(Nc2nc(C)c(C(C)=O)s2)cc1` gave TDP1 cell CPT -16%, IL-1B inflam inh 4 and DT40 TDP1 no CPT inconclusive.

Bioassay records (PubChem)
